Measurements: PubChem BioAssay
“And” between values parts separate entries of the source, which are not always exact repeats. Equal entries are not always repeated. Inconclusive results are not listed. The source made the active and inactive calls. Unless noted, the rule behind the calls is not given here.

Experiments:
[1] = compounds altering circadian rhythm period length – cell-based, LOPAC library, luminescence reporter (AID 2774); settings: circadian reporter cells, at 7 µM, actives lie on both sides;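 note: values are relative to mean of DMSO wells on each plate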
[2] = compounds altering viability of human ES cells (AID 493140); settings: human embryonic stem cell survival screen; stronger effect = higher value;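 note: cells exposed to compounds for four days before counting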
[3] = system: Hepatitis C virus NS3 helicase; assay: blockers of NS3h binding to ssDNA – biochemical, fluorescence polarization, LOPAC1280 library, primary screen (AID 687035; in the data active = inhibition above about 37%); settings: Purified HCV NS3 helicase, Cy5-dT15 ssDNA binding fluorescence polarization; stronger effect = higher value; concentration not given here
[4] = compounds altering Cy5-DNA-NS3h complex signal – biochemical, LOPAC1280, artefact control for HCV NS3 helicase inhibitor project (AID 687037); settings: Cy5-DNA-NS3h complex fluorescence interference counterscreen
[5] = system: Aerobactin synthetase IucA (Klebsiella pneumoniae, hypervirulent); assay: biochemical IucA inhibition screen of LOPAC library by absorbance (AID 1346212); settings: IucA enzyme assay, absorbance (OD) readout; stronger effect = lower value;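 tested at 8 µM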;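 note: 100% = no compound wells and 0% = no enzyme wells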
[6] = viability loss with induced miR-34 in A549 – imaging, A549 dox-inducible miR-34, nuclei and caspase counts, primary screen (AID 1347080;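 active = compounds whose cell count with miR-34 switched on is under 0.7 times the count with it off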); settings: A549 miR-34 inducible, Hoechst nuclei count, 48 h
[7] = blockers of cellular phospholipid synthesis – cell-based, LOPAC library, screen 4, primary screen (AID 1347384); settings: animal cells, phospholipid biosynthesis inhibition screen; at 10 µM
[8] = galactose survival enhancers in mitochondrial complex I cybrids – cell-based, galactose medium, ATP luminescence, primary screen (AID 1645843;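 active = z-score of at least 1.8 in each of two replicates, scored against plate mean and spread of sample wells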;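 note: positive z means more ATP and so rescue of galactose-driven cybrid death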); settings: complex I mutant cybrid cells, 72 h, stronger effect = higher value
[9] = viability loss in pontine glioma line – cell-based, SU-DIPG-XXV, MIPE5.0, CellTiter-Glo, qHTS, dose response (AID 1347065; cut-off not given, nearly all actives have AC50 up to about 26 µM;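 note: cells exposed to compound for 48 hours before ATP readout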); settings: CellTiter-Glo ATP luminescence
[10] = JHH-DIPG-1 glioma cell viability, MIPE5.0 library, CellTiter-Glo luminescence, qHTS (AID 1347067; cut-off not given, nearly all actives have AC50 up to about 26 µM;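 note: cells exposed to compound for 48 hours before readout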); settings: JHH-DIPG-1 glioma viability, CellTiter-Glo ATP luminescence
[11] = growth inhibition of DIPG cells – cell-based, MIPE5.0 library, qHTS (AID 1347068; cut-off not given, nearly all actives have IC50 up to about 30 µM); settings: SU-DIPG-XXV viability
[12] = chitosan synthesis blockers in C. neoformans – flow cytometry, Cibacron Brilliant Red staining (AID 1347148); settings: Cryptococcus neoformans chitosan, stronger effect = lower value; at 10 µM unless noted;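 note: compound exposure lasted three days at 37 degrees C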
[13] = measured here: relative caspase fold change +Dox/-Dox
[14] = measured here: total cells with miR-34 induction, stronger effect = lower value
[15] = measured here: total cells without miR-34 induction

CN1CC[C@@]2(C)c3cc(O)ccc3N(C)C12 (stereo partly drawn)
period change [1]: -0.055 h (inactive)
survival [2]: 4.58 (inactive)
inhibition [3]: 1% (inactive)
fluorescence ratio (interference) [4]: 1 (inactive)
remaining activity [5]: 92.9% (inactive)
fold change ([6]; stronger effect = lower value): 1.09 (inactive)
fold change [6, 13]: 1.19
cell count [6, 14]: 8970
cell count [6, 15]: 8270
outcome [7]: inactive
z-score [8]: -1.04 (inactive)

CNCCc1c[nH]c2ccc(O)cc12
period change [1]: 0.02 h (inactive)
inhibition [3]: -6% (inactive)
fluorescence ratio (interference) [4]: 0.9 (inactive)
remaining activity [5]: 121% (inactive)
fold change ([6]; stronger effect = lower value): 1.03 (inactive)
fold change [6, 13]: 1.46
cell count [6, 14]: 10900
cell count [6, 15]: 10600
outcome [7]: inactive
z-score [8]: 0.2 (inactive)

Clc1cc(I)cc(Cl)c1NC1=NCCN1
period change [1]: 0.11 h (inactive)
inhibition [3]: -6% (inactive)
fluorescence ratio (interference) [4]: 0.9 (inactive)
remaining activity [5]: 117% (inactive)
fold change ([6]; stronger effect = lower value): 1.15 (inactive)
fold change [6, 13]: 1.05
cell count [6, 14]: 11200
cell count [6, 15]: 9770
outcome [7]: inactive
z-score [8]: 0.175 (inactive)

OCc1cnc[nH]1
period change [1]: 0.065 h (inactive)
inhibition [3]: 0% (inactive)
fluorescence ratio (interference) [4]: 1 (inactive)
remaining activity [5]: 102% (inactive)
fold change ([6]; stronger effect = lower value): 0.96 (inactive)
fold change [6, 13]: 1.56
cell count [6, 14]: 10400
cell count [6, 15]: 10800
outcome [7]: inactive
z-score [8]: 0.255 (inactive)

C[N+](C)(C)CCOC(=O)CBr
period change [1]: 0.015 h (inactive)
inhibition [3]: -2% (inactive)
fluorescence ratio (interference) [4]: 1 (inactive)
remaining activity [5]: 126% (inactive)
fold change ([6]; stronger effect = lower value): 1.01 (inactive)
fold change [6, 13]: 2.27
cell count [6, 14]: 10100
cell count [6, 15]: 10100
outcome [7]: inactive
z-score [8]: 0.69 (inactive)

CCCN(CCC)CCc1ccc(O)c(O)c1
period change [1]: -0.225 h (inactive)
inhibition [3]: 0% (inactive)
fluorescence ratio (interference) [4]: 1 (inactive)
remaining activity [5]: 95.7% (inactive)
fold change ([6]; stronger effect = lower value): 0.99 (inactive)
fold change [6, 13]: 0.931
cell count [6, 14]: 10100
cell count [6, 15]: 10200
outcome [7]: inactive
z-score [8]: 0.465 (inactive)

CC(=O)c1c(O)c(C)c(O)c(Cc2c(O)c3c(c(C(=O)/C=C/c4ccccc4)c2O)OC(C)(C)C=C3)c1O
period change [1]: 0.065 h (inactive)
survival [2]: 142 (inactive)
inhibition [3]: -3% (inactive)
fluorescence ratio (interference) [4]: 0.9 (inactive)
remaining activity [5]: 100% (inactive)
AC50 [9]: 20.9 µM (active)
AC50 [10]: 23.5 µM (active)
outcome [11]: inactive
fold change ([6]; stronger effect = lower value): 0.991 (inactive) and 1.02 (inactive)
fold change [6, 13]: 1.01 and 0.826
cell count [6, 14]: 1480 and 1570
cell count [6, 15]: 1490 and 1540
fold fluorescence [12]: 4.65 [at 96.8 µM] (inactive)
outcome [7]: active
z-score [8]: -1.27 (inactive)

N#C/C(=C\c1ccc(O)c(O)c1)C(N)=S
survival [2]: 132 (inactive)
remaining activity [5]: 89.1% (inactive)
fold change ([6]; stronger effect = lower value): 0.909 (inactive)
fold change [6, 13]: 1.22
cell count [6, 14]: 4790
cell count [6, 15]: 5270
fold fluorescence [12]: 5.68 [at 227 µM] (inactive)

CCCC[N+]1(C)C2CC(OC(=O)[C@H](CO)c3ccccc3)CC1C1OC12 (stereo partly drawn)
period change [1]: -0.065 h (inactive)
inhibition [3]: -1% (inactive)
fluorescence ratio (interference) [4]: 1 (inactive)
remaining activity [5]: 117% (inactive)
fold change ([6]; stronger effect = lower value): 0.937 (inactive)
fold change [6, 13]: 1.39
cell count [6, 14]: 9870
cell count [6, 15]: 10500
outcome [7]: inactive
z-score [8]: 0.72 (inactive)

C[C@H](N)CN1CCc2ccc(Br)cc21
period change [1]: 0.205 h (inactive)
inhibition [3]: -3% (inactive)
fluorescence ratio (interference) [4]: 1 (inactive)
remaining activity [5]: 115% (inactive)
fold change ([6]; stronger effect = lower value): 1.19 (inactive)
fold change [6, 13]: 0.954
cell count [6, 14]: 9010
cell count [6, 15]: 7600
outcome [7]: inactive
z-score [8]: -0.65 (inactive)

Nc1ccc(CCN2CCN(c3cccc(C(F)(F)F)c3)CC2)cc1
period change [1]: 0.14 h (inactive)
inhibition [3]: -3% (inactive)
fluorescence ratio (interference) [4]: 0.9 (inactive)
remaining activity [5]: 102% (inactive)
fold change ([6]; stronger effect = lower value): 0.992 (inactive)
fold change [6, 13]: 0.858
cell count [6, 14]: 8520
cell count [6, 15]: 8580
outcome [7]: inactive
z-score [8]: -0.665 (inactive)

C#CCN[C@H](C)Cc1ccccc1
period change [1]: -0.015 h (inactive)
inhibition [3]: -2% (inactive)
fluorescence ratio (interference) [4]: 1 (inactive)
remaining activity [5]: 82% (inactive)
fold change ([6]; stronger effect = lower value): 0.962 (inactive)
fold change [6, 13]: 1.51
cell count [6, 14]: 9640
cell count [6, 15]: 10000
outcome [7]: inactive
z-score [8]: 0.54 (inactive)

O=[N+]([O-])c1ccc2nc(N3CCNCC3)ccc2c1
period change [1]: -0.09 h (inactive)
inhibition [3]: -1% (inactive)
fluorescence ratio (interference) [4]: 1 (inactive)
remaining activity [5]: 117% (inactive)
fold change ([6]; stronger effect = lower value): 1.07 (inactive)
fold change [6, 13]: 1.56
cell count [6, 14]: 8660
cell count [6, 15]: 8090
outcome [7]: inactive
z-score [8]: -1.12 (inactive)

NNC(=O)c1ccc(O)cc1
period change [1]: 0.115 h (inactive)
inhibition [3]: 1% (inactive)
fluorescence ratio (interference) [4]: 1.1 (inactive)
remaining activity [5]: 109% (inactive)
fold change ([6]; stronger effect = lower value): 0.976 (inactive)
fold change [6, 13]: 1.57
cell count [6, 14]: 9790
cell count [6, 15]: 10000
outcome [7]: inactive
z-score [8]: 0.275 (inactive)

CC(C)Oc1cccnc1N(C)C1CCN(Cc2ccccc2)CC1
period change [1]: 0.225 h (inactive)
inhibition [3]: -3% (inactive)
fluorescence ratio (interference) [4]: 1 (inactive)
remaining activity [5]: 99.8% (inactive)
fold change ([6]; stronger effect = lower value): 0.905 (inactive)
fold change [6, 13]: 1.08
cell count [6, 14]: 8620
cell count [6, 15]: 9520
outcome [7]: inactive
z-score [8]: -0.4 (inactive)

CC(=O)[C@H]1CCC2C3CC[C@H]4C[C@H](O)CC[C@]4(C)C3CC[C@@]21C (stereo partly drawn)
period change [1]: -0.055 h (inactive)
inhibition [3]: 0% (inactive)
fluorescence ratio (interference) [4]: 1 (inactive)
remaining activity [5]: 95.7% (inactive)
fold change ([6]; stronger effect = lower value): 1.03 (inactive)
fold change [6, 13]: 0.981
cell count [6, 14]: 10100
cell count [6, 15]: 9760
outcome [7]: inactive
z-score [8]: -0.6 (inactive)
